Measured values from paper PMC7819943, “Rice protein-binding microarrays: a tool to detect cis-acting elements near promoter regions in rice”.
Whole data set: some 39,000 sequences, median “fluorescence intensity (a.u.)” near 4,300, cut for the highest 2% near 39,000. For the sample, the highest values were picked, then their nearest neighbours and some sequences at random.

What follows are sequences tested against T1, OsSMF1 (Oryza sativa, UniProt Q6ZLB0 1-436) (assay: protein-binding microarray (RPBM); PBS, 2% BSA, 51.3 ng/ul salmon testes DNA, 50 uM zinc acetate, 200 nM TF, 25 C, 1 h; high values mean tight binding). Details: protein: recombinant; tags: N-terminal polyhistidine and DsRed monomer fusion (pET32a); chain copies: 2; label: CyDye5-dUTP incorporated in the synthesized complementary strand; 3' TTTTT single-stranded linker to array surface; dsDNA, one strand shown.
T1 sequence: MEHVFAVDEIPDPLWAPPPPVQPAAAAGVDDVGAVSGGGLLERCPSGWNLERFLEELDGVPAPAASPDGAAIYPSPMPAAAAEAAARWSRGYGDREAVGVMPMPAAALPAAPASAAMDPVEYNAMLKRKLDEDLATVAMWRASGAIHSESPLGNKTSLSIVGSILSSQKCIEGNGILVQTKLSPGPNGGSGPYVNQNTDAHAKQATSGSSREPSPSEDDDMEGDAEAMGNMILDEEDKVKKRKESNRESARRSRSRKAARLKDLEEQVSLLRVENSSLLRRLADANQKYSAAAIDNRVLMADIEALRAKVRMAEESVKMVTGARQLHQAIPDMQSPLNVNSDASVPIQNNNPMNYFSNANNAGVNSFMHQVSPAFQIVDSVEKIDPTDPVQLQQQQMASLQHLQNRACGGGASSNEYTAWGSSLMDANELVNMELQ
Outline: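 Binding signal is reported as fluorescence intensity per feature (arbitrary units) from an Axon 4000B scanner. Incubation used 200 nM of each Ni–NTA-purified, N-terminally polyhistidine- and DsRed-fused transcription factor from E. coli BL21-CodonPlus on a double-stranded custom Agilent array for 1 h at 25 °C, with 50 µM zinc acetate in the buffer, followed by washing.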

| Sequence | binding signal |
| --- | --- |
| GGCACTATAGATGTTTGGTTTCGCTGACGTGGCATTCTAGCGGAGTCACCTAGTGCAG | 49000 fluorescence intensity (a.u.) |
| AGGCTCCCCTGAGTCGTGACGTGCACTCGAAAGTCGAAAGCGGAGTCACCTAGTGCAG | 41100 fluorescence intensity (a.u.) |
| CGCGGCACGGGGAGACGACACGTCGGATGGTTGGCAGGAGCGGAGTCACCTAGTGCAG | 16400 fluorescence intensity (a.u.) |
| CGAGACTGACAAGGCATTCCAGACACTTAAACAAGCACTGCGGAGTCACCTAGTGCAG | 3350 fluorescence intensity (a.u.) |
| TGCATCACACGTACACATCTATCCATCGATCCAGTCCGCCCGGAGTCACCTAGTGCAG | 4610 fluorescence intensity (a.u.) |
| AGCGAGAGAAGATGCTGACGTGGCATCATGACATGTGGGGCGGAGTCACCTAGTGCAG | 19300 fluorescence intensity (a.u.) |
| CCATAATCACACTTCAATAGTAGTACTACCACAATTGCATCGGAGTCACCTAGTGCAG | 45100 fluorescence intensity (a.u.) |
| GTTCCCTTTGTATTTCACACCTTGAGATGGTGACTGATCCCGGAGTCACCTAGTGCAG | 3940 fluorescence intensity (a.u.) |
| ACCTTCTAGACAAGGGTATGATGACATGTACCGATCCCAACGGAGTCACCTAGTGCAG | 6680 fluorescence intensity (a.u.) |
| CTCGCGTCGCCACGCAACTTAATTAATTTAGCCCCTAATTCGGAGTCACCTAGTGCAG | 3640 fluorescence intensity (a.u.) |
| CCTCTAGATCCTCTATGGTACTATATGTACAGTGCTGTTTCGGAGTCACCTAGTGCAG | 42900 fluorescence intensity (a.u.) |
| AAATGCTGACTGGACTGCCACGTGTACGCCACGTAGACCACGGAGTCACCTAGTGCAG | 45400 fluorescence intensity (a.u.) |
| CTGACGAATATACAGGAGGGAACCGAATGGCGCGCAATTGCGGAGTCACCTAGTGCAG | 21700 fluorescence intensity (a.u.) |
| GTCAGTGTGGCCACGTCAGCATCCTCTCTTTTCCTCTCTTCGGAGTCACCTAGTGCAG | 40800 fluorescence intensity (a.u.) |
| CCATGGCACCTCCTCCTACGCCAGCACCGCTGCCGTGATGCGGAGTCACCTAGTGCAG | 4800 fluorescence intensity (a.u.) |
| TAAACTTCGGTGGCATGTCATCATCTTCAAACTCATCTTTCGGAGTCACCTAGTGCAG | 4670 fluorescence intensity (a.u.) |
| ACAAGTTGGAGCTACTTTCTTTTGAAATGACAGATCAACTCGGAGTCACCTAGTGCAG | 3250 fluorescence intensity (a.u.) |
| TGTGACCCATTCTAATACAATAAATCTGGACATGTGTACTCGGAGTCACCTAGTGCAG | 3630 fluorescence intensity (a.u.) |
| TGTGGTGGCGAGCGGCACGGAGGCGGGGCGGTGGAGGGAGCGGAGTCACCTAGTGCAG | 3980 fluorescence intensity (a.u.) |
| ATTTTATTGCCACATAAGCGCCACGTCAATGCCACGTGGGCGGAGTCACCTAGTGCAG | 56000 fluorescence intensity (a.u.) |
| AACTATAGATCCAAGTGAGGAAGCTATATTCCCAAATTTTCGGAGTCACCTAGTGCAG | 46000 fluorescence intensity (a.u.) |

| Sequence | binding signal |
| --- | --- |
| TTCATTCCCAAATGCCACCCGGGCCCACATGTCAGCCTCACGGAGTCACCTAGTGCAG | 4670 fluorescence intensity (a.u.) |
| AGTTCATTATCATCATGTAATGAATCATCATGAATCCAAACGGAGTCACCTAGTGCAG | 3280 fluorescence intensity (a.u.) |
| TGGGCGAGGAAGATATGAGTGTGAAAGGATGGAGGGCCCACGGAGTCACCTAGTGCAG | 32900 fluorescence intensity (a.u.) |
| CAATCATCAGCCACGTCCGCCGCCGCTTCAGCTGGATCGGCGGAGTCACCTAGTGCAG | 4290 fluorescence intensity (a.u.) |
| CTTCGGCCTTAGCTCCAAATCCGATGTAAATTTACCAAATCGGAGTCACCTAGTGCAG | 61700 fluorescence intensity (a.u.) |
| CTAACCACGCCCGCCACGTACGCCGCCTCTGGGACCCCGACGGAGTCACCTAGTGCAG | 5440 fluorescence intensity (a.u.) |
| GTAACTAAAGATACAAAATTATTAGTGTAACCGGAGGCATCGGAGTCACCTAGTGCAG | 34600 fluorescence intensity (a.u.) |
| GGGAAGAGAGAAGAGACGAAACAGGGAGGAGGGGATTGGGCGGAGTCACCTAGTGCAG | 3320 fluorescence intensity (a.u.) |
| ACTTACACAGTAATTACACCTCACTTACACCCGCTTACACCGGAGTCACCTAGTGCAG | 5410 fluorescence intensity (a.u.) |
| TAAGTGGACCTATAGGTGCACACGTGGGGAGAGGGGCGTGCGGAGTCACCTAGTGCAG | 5690 fluorescence intensity (a.u.) |
| GGCAAATCGGTAATTGCCATGTCACAAGAGTGGCAAATAGCGGAGTCACCTAGTGCAG | 8900 fluorescence intensity (a.u.) |
| AGATAATCCATAATAATAATTAGCTTAATAATCTAAATCACGGAGTCACCTAGTGCAG | 27300 fluorescence intensity (a.u.) |
| AAACTGGCAAACGCGTCACATGAGTTTTACCTACCAATGTCGGAGTCACCTAGTGCAG | 3230 fluorescence intensity (a.u.) |
| CTTGCCGTCGACGCGAAGGAACCGCCACCCGACGTCAGCTCGGAGTCACCTAGTGCAG | 5610 fluorescence intensity (a.u.) |
| CTCTGTTCACTCCACCAAACTCCTTCGATTGATCAAATGACGGAGTCACCTAGTGCAG | 47200 fluorescence intensity (a.u.) |
| AGATTAGGTTGCTGTAGCCATGACTGTGAGTTGTGACTAGCGGAGTCACCTAGTGCAG | 4030 fluorescence intensity (a.u.) |
| CTAGCCACTGAAGCATGGGTCATGATACAGCAGTTAATATCGGAGTCACCTAGTGCAG | 3440 fluorescence intensity (a.u.) |
| TAGATGTTACTCCCTCCGTCCCTTCGTCCTAAAATGTAGCCGGAGTCACCTAGTGCAG | 35900 fluorescence intensity (a.u.) |
| CCCCAGAAAGTCCCCATATTTCTAGGAACTTCCGTTCTAGCGGAGTCACCTAGTGCAG | 13900 fluorescence intensity (a.u.) |
| GATTACATGTAGACTATTTATCTACGTGGACAAAATCTCTCGGAGTCACCTAGTGCAG | 13100 fluorescence intensity (a.u.) |
| CCCACATGTCGGTCCAATTCTCCCTCCAGCCACTCCCGACCGGAGTCACCTAGTGCAG | 3220 fluorescence intensity (a.u.) |
